{"source": "PubChem BioAssay (NCATS)", "note": "Records with an inconclusive call do not appear. Unmarked numbers belong to inactive results. The source made the active and inactive calls. Calls come from the whole dose curve; as a rule, active = well fitted curve in the direction sought with a large enough effect; inconclusive = small, poorly fitted or top-dose-only effect, or another doubt; inactive = no such curve, though single readings can be large; an effect the other way counts as inactive or inconclusive.", "data": [{"molecular_target": "Protein phosphatase 1D (Homo sapiens) (UniProt O15297)", "sequence (O15297 whole entry, looked up)": "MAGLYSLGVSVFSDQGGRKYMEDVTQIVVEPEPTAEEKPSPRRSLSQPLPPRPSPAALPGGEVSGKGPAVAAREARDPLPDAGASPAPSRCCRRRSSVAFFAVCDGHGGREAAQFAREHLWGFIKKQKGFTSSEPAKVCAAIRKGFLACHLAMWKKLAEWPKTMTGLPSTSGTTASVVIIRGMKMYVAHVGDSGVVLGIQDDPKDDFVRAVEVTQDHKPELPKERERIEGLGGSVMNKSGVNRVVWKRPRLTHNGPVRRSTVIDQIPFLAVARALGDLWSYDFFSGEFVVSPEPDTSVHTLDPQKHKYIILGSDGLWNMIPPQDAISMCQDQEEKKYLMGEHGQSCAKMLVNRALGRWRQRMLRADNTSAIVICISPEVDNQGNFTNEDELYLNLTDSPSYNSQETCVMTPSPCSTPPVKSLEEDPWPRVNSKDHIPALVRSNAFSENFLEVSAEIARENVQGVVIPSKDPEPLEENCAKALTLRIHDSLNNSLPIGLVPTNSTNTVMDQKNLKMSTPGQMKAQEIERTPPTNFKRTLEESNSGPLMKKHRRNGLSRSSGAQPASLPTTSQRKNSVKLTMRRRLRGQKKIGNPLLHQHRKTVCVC", "assay": "RapidFire Mass Spectrometry qHTS Assay for Modulators of WT P53-Induced Phosphatase 1 (WIP1) (AID 1347424);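 note: amount of dephosphorylated VEPPL-S-QETFS peptide product formed by WIP1; plate controls were DMSO wells for no effect and GSK830371 inhibitor control at 10 µM for full effect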", "conditions": "WIP1 dephosphorylation of phosphopeptide, RapidFire MS; series mostly up to 63 µM; activity change, negative = inhibition: at the top concentration", "procedure,_shortened": "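10 nM WIP1 + cpd, 1 h RT; + 2 uM VEPPL-pS-QETFS, 5 min RT; stop 0.5% formic acid; labelled product standard 1 uM; RapidFire MS. Buffer 50 mM Tris pH 7.5, 30 mM MgCl2, 1 mM TCEP.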", "values": [{"compound": "CCCCN=C(N)N=C(N)N", "activity change, negative = inhibition": "-2.53% (inactive)"}, {"compound": "Cc1cc(NS(=O)(=O)c2ccc(N)cc2)nc(C)n1", "activity change, negative = inhibition": "7.18% (inactive)"}, {"compound": "O=C1OC(CN2CCOCC2)CN1/N=C/c1ccc([N+](=O)[O-])o1", "note": "(centres undefined)", "activity change, negative = inhibition": "-3.07% (inactive)"}, {"compound": "CC(C)NCC(O)c1ccc2ccccc2c1", "note": "(centres undefined)", "activity change, negative = inhibition": "9% (inactive)"}, {"compound": "CCOc1ccc(NC(C)=O)cc1", "activity change, negative = inhibition": "-3.78% (inactive)"}, {"compound": "CCOC(=O)[C@@](C)(N)Cc1ccc(O)c(O)c1", "activity change, negative = inhibition": "-19.7% (inactive)"}, {"compound": "CC(C)(C)NC[C@H](O)COc1cccc2c1CCCC2=O", "activity change, negative = inhibition": "3.26% (inactive)"}, {"compound": "O=C(N/N=C/c1ccc([N+](=O)[O-])o1)c1ccc(O)cc1", "activity change, negative = inhibition": "-17.5% (inactive)"}]}, {"molecular_target": "Protein phosphatase 1D (Homo sapiens) (UniProt O15297)", "assay": "Rhodamine-PBP qHTS Assay for Modulators of WT P53-Induced Phosphatase 1 (WIP1) (AID 1347425); note: % of control where 0% means no effect", "conditions": "recombinant WIP1, Rhodamine-PBP phosphate fluorescence, real-time; series mostly up to 57.5 µM; activity change, negative = inhibition: at the top concentration", "procedure,_shortened": "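Steps: enzyme with Rh-PBP sensor and compounds, room-temperature incubation of 1 hr, baseline read, addition of VEPPL-pS-QETFS (10 uM final), kinetic fluorescence reads at 525/598 nm. Activity equals final minus baseline signal.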", "values": [{"compound": "FC(F)(F)C(F)(F)C(F)(F)C(F)(F)C(F)(F)C(F)(F)C(F)(F)C(F)(F)Br", "activity change, negative = inhibition": "10.4% (inactive)"}, {"compound": "CCCCc1cc2ccccc2c(OCCN(C)C)n1", "activity change, negative = inhibition": "8.44% (inactive)"}, {"compound": "Cc1ccc(S(=O)(=O)NC(=O)NC2CCCC2)cc1", "activity change, negative = inhibition": "3.91% (inactive)"}, {"compound": "COc1ccc(C(=O)c2ccccc2O)c(O)c1", "activity change, negative = inhibition": "-6.03% (inactive)"}, {"compound": "CCOC(=O)C(C#N)=C(c1ccccc1)c1ccccc1", "activity change, negative = inhibition": "-2.55% (inactive)"}, {"compound": "Nc1nc(-c2ccccc2)c(Br)c(=O)[nH]1", "activity change, negative = inhibition": "13.8% (inactive)"}, {"compound": "O=[N+]([O-])c1cccc(S(=O)(=O)NCCNS(=O)(=O)c2cccc([N+](=O)[O-])c2)c1", "activity change, negative = inhibition": "-7.65% (inactive)"}, {"compound": "CN(C)CCOC(=O)C(c1ccccc1)C1(O)CCCC1", "note": "(centres undefined)", "activity change, negative = inhibition": "-1.83% (inactive)"}, {"compound": "CCCCCCCCOc1ccc(C(=O)c2ccccc2)c(O)c1", "activity change, negative = inhibition": "3.84% (inactive)"}, {"compound": "COc1cc(N)c(Cl)cc1C(=O)NC1CCN(Cc2ccccc2)CC1", "activity change, negative = inhibition": "9.81% (inactive)"}, {"compound": "Nc1ccc(S(=O)(=O)NCc2ccccc2)cc1", "activity change, negative = inhibition": "1% (inactive)"}, {"compound": "CCc1cc(Cl)c(OC)c(C(=O)NC[C@@H]2CCCN2CC)c1O", "activity change, negative = inhibition": "19.9% (inactive)"}, {"compound": "OCc1ccccn1", "activity change, negative = inhibition": "-16.4% (inactive)"}, {"compound": "Cc1cccc(C)c1NC(=O)c1ccccc1C(=O)O", "activity change, negative = inhibition": "0.772% (inactive)"}, {"compound": "COc1cc(O)c(C(=O)c2ccccc2)cc1S(=O)(=O)O", "activity change, negative = inhibition": "2.62% (inactive)"}, {"compound": "CCc1nn(CCCN2CCN(c3cccc(Cl)c3)CC2)c(=O)n1CCOc1ccccc1", "activity change, negative = inhibition": "22.2% (inactive)"}, {"compound": "OC1C(O)C(O)C(O)C(O)C1O", "note": "(centres undefined)", "activity change, negative = inhibition": "-2.94% (inactive)"}, {"compound": "CC(=O)Nc1ccc(OCC(O)CNC(C)C)cc1", "note": "(centres undefined)", "activity change, negative = inhibition": "-5.48% (inactive)"}, {"compound": "O=C(NCCc1c[nH]c2ccccc12)c1cccnc1", "activity change, negative = inhibition": "0.0772% (inactive)"}, {"compound": "Cc1cccc(C)c1NC(=O)CN1CCCCCC1", "activity change, negative = inhibition": "7.03% (inactive)"}, {"compound": "CN1CCc2cccc3c2[C@H]1Cc1ccc(O)c(O)c1-3", "activity change, negative = inhibition": "8.42% (inactive)"}, {"compound": "COc1ccc2c(c1)c1c3n2CCN(C)C3=NCC1", "activity change, negative = inhibition": "4.33% (inactive)"}, {"compound": "O=C(O)Cc1csc(-c2ccc(Cl)cc2)n1", "activity change, negative = inhibition": "3.05% (inactive)"}, {"compound": "CCCCCCCCCCCCCCCC(=O)O", "activity change, negative = inhibition": "-28% (inactive)"}, {"compound": "C=C[C@@]1(C)CC(=O)[C@]2(O)[C@@]3(C)[C@@H](O)CCC(C)(C)[C@@H]3[C@H](O)[C@H](OC(C)=O)[C@@]2(C)O1", "activity change, negative = inhibition": "12.7% (inactive)"}, {"compound": "COc1cc(C(=O)N2CCCCCCC2)cc(OC)c1OC", "activity change, negative = inhibition": "17.6% (inactive)"}, {"compound": "c1ccc(-c2nc[nH]c2-c2ccccc2)cc1", "activity change, negative = inhibition": "-1.08% (inactive)"}, {"compound": "CCN[C@@H]1C[C@H](N)[C@@H](OC2OC(CN)=CCC2N)[C@H](O)[C@H]1O[C@H]1OC[C@](C)(O)[C@H](NC)[C@H]1O", "note": "(some centres undefined)", "activity change, negative = inhibition": "-2.47% [at 0.575 µM]"}, {"compound": "CCCCN=C(N)N=C(N)N", "activity change, negative = inhibition": "2.91% (inactive)"}, {"compound": "Cc1cc(NS(=O)(=O)c2ccc(N)cc2)nc(C)n1", "activity change, negative = inhibition": "0.695% (inactive)"}, {"compound": "O=C1OC(CN2CCOCC2)CN1/N=C/c1ccc([N+](=O)[O-])o1", "note": "(centres undefined)", "activity change, negative = inhibition": "-7.11% (inactive)"}, {"compound": "CC(C)NCC(O)c1ccc2ccccc2c1", "note": "(centres undefined)", "activity change, negative = inhibition": "-0.538% (inactive)"}, {"compound": "CCOc1ccc(NC(C)=O)cc1", "activity change, negative = inhibition": "-5.41% (inactive)"}, {"compound": "CCOC(=O)[C@@](C)(N)Cc1ccc(O)c(O)c1", "activity change, negative = inhibition": "-7.11% (inactive)"}, {"compound": "CC(C)(C)NC[C@H](O)COc1cccc2c1CCCC2=O", "activity change, negative = inhibition": "5.42% (inactive)"}, {"compound": "O=C(N/N=C/c1ccc([N+](=O)[O-])o1)c1ccc(O)cc1", "activity change, negative = inhibition": "-22.7% (inactive)"}]}]}
